From PubChem BioAssay AID2551 (National Center for Advancing Translational Sciences (NCATS), 2010)
Screen size: about 310,000 compounds; about 17,000 (5.5%) were called active. Inconclusive results (about 11%) are left out. This excerpt belongs to a sample that is enriched for actives. Values without a mark were called inactive. The call rests on the fitted dose curve; in most records, active means well fitted inhibition curve with a large enough effect; inconclusive means small, poorly fitted or top-dose-only effect, or effect the other way; inactive means no such curve, though single readings can be large or run the other way.

The molecules below were run against Nuclear receptor ROR-gamma (Mus musculus) (UniProt P51450) (assay: qHTS for inhibitors of ROR gamma transcriptional activity). Conditions: Drosophila S2 Gal4-RORgamma UAS-luciferase reporter, 20 h; series mostly up to 53.6 µM; activity change, negative = inhibition: at the top concentration.
Summary of the method: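 Schneider cells (Drosophila), stable Gal4 DBD–ROR gamma + UAS-luc; 1 hr cmpd preincubation; Cu2+ induction 700 uM final; 20 hr ambient; luminescence.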
Further: nearly all actives have a fitted effect of over 60% in size.
On the % scale 0 is the no-effect control and ±100 the full control effect; potency means the concentration at half of the fitted maximal effect.

Sequence of Nuclear receptor ROR-gamma (Mus musculus) (P51450 whole entry, looked up, the tested form may be a part): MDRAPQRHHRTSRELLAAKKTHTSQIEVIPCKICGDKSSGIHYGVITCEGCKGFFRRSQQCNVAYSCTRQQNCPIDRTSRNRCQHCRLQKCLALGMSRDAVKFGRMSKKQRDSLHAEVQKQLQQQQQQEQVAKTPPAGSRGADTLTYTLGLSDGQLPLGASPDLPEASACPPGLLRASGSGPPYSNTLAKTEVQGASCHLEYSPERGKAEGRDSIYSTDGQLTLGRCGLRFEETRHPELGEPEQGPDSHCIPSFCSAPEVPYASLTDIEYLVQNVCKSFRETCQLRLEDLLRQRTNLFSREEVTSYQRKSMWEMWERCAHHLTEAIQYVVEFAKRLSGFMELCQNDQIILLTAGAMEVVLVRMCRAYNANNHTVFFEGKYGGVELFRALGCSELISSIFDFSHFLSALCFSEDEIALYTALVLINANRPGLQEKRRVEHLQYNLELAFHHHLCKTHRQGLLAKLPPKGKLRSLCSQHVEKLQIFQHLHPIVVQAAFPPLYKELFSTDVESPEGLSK

Structure (SMILES)	Potency	activity change, negative = inhibition
COC(=O)Cc1ccc(Oc2ncc(C(F)(F)F)cc2Cl)cc1	–	-9.46%
COc1ccc(-c2cc(C(=O)N3CCN(c4ccc(F)cc4)CC3)no2)cc1	–	4.47%
CC(C)n1c(C(O)c2ccccc2)nc2ccccc21 (configuration not stated)	–	-20.2%
O=C(NNc1ccccn1)c1ccc(Cl)nc1	12.6 µM (active)	–
O=C(Cc1ccccc1)N1N=C(c2ccncc2)CC1(O)C(F)(F)F (configuration not stated)	7.08 µM (active)	–
Cc1cc(Cl)c(S(=O)(=O)NCc2cccnc2)cc1OCC(N)=O	–	8.15%
COc1cccc(C(C(=O)NC2CCCC2)N(C(=O)c2ccco2)c2cccc(C(C)=O)c2)c1OC (configuration not stated)	–	27%
CCOC(=O)N/N=C/c1cccnc1	–	17%
CCc1ccc(/C=N/NC(=O)c2ccc(OC3CCCC3)cc2)s1	11.2 µM (active)	–
O=C(Nc1ccc(NC(=O)c2ccccc2F)cc1)c1ccccc1F	–	0.482%
CCOC(=O)c1cc(C)nc(S(C)(=O)=O)c1C#N	8.91 µM (active)	–
COCCN(C(=O)CCC(=O)Nc1nccs1)C(C(=O)NCCC(C)C)c1ccc(F)cc1 (configuration not stated)	–	1.64%
Cc1cc(NCc2ccco2)n2c(nc3ccccc32)c1C#N	–	38.8%
COc1ccc(C(=O)Nc2cc(C)c(NC(=O)c3ccccc3OC)cn2)cc1	–	-27.9%
CC(=O)c1ccc(N2CCN(S(=O)(=O)c3ccc4c(c3)CC(=O)N4C)CC2)cc1	–	25.1%
Cc1ccc(NS(=O)(=O)c2cc3c(cc2C)NC(=O)CO3)cc1	–	21.6%
CCn1c(-c2ccoc2C)n[nH]c1=S	11.2 µM (active)	–
CCS(=O)(=O)c1cc([N+](=O)[O-])c(Sc2ccccc2N)s1	7.94 µM (active)	–
O=C(/C=C/Sc1ncn[nH]1)c1ccc(Cl)cc1	4.47 µM (active)	–
O=C(O)c1cc(S(=O)(=O)N(Cc2ccccc2)c2cccc(C(F)(F)F)c2)ccc1Cl	–	10.3%
CCc1ccccc1N(CC(=O)NCC1CCCO1)C(=O)CCC(=O)Nc1nccs1 (configuration not stated)	–	-8.86%
CCOC(=O)C1CN(S(=O)(=O)c2ccc(OC)cc2)c2cc(Cl)ccc2O1 (configuration not stated)	–	-1.61%
COc1cc(OC)cc(C(=O)NCCSCc2ccc(Cl)cc2)c1	–	18.3%
Cc1ccc(NC(=O)CCN2C(=O)c3ccccc3C2=O)cc1C	–	2.87%
CC(NC(=O)C(=O)N/N=C/c1ccc(Cl)cc1)c1ccccc1 (configuration not stated)	–	19.8%
O=C(CN1C(=O)C2C3C=CC(C3)C2C1=O)Nc1nc(-c2ccccn2)cs1 (configuration not stated)	–	-0.0112%

Structure (SMILES)	Potency	activity change, negative = inhibition
Cc1ccc(CN2CCNC(=O)C2CC(=O)NCc2csc(C(C)C)n2)cc1 (configuration not stated)	–	-11.2%
Cc1cc(C)nc(Nc2n[nH]c(-c3ccccc3N)n2)n1	10 µM (active)	–
CCn1c2ccc(F)cc2c2nnc(SCCN3CCOCC3)nc21	–	-15.5%
COc1ccc(C(=O)Nc2ccc(CN3CCOCC3)cc2)cc1	–	20.3%
Cc1ccc(S(=O)(=O)CC(=O)Nc2nnc(C)s2)cc1	–	6.36%
O=c1c2ccccc2ncn1CCCCOc1ccccc1F	–	12.9% [at 1.91 µM]
COc1ccc(-c2cc3n(n2)CCc2nc4ccccc4n2-3)cc1	–	23%
CCn1cc(S(=O)(=O)c2cccc(C)c2)c(=O)c2cc(F)c(N3CCN(C)CC3)cc21	–	-6.95%
COc1cc(CO)ccc1OCC(=O)Nc1cccc2ccccc12	–	6.69%
CCCc1cc(=O)[nH]c(SCC(=O)Nc2sc3c(c2C#N)CCCC3)n1	–	33.4%
Nc1ccc(-c2nnc(-c3ccccc3)o2)cc1	–	4.3%
COc1ccc(N2C(=O)CN=C2Nc2cccc(C)c2C)cc1OC	–	5.1%
O=C(Nc1nc(-c2ccc(-c3ccccc3)cc2)cs1)c1cnccn1	1.12 µM (active)	–
O=C(COc1ccc([N+](=O)[O-])cc1)Nc1ccc(N2CCCC2)cc1	–	-9.99%
Cn1cc(/C=C/c2nc3ccccc3c(=O)n2-c2cccc([N+](=O)[O-])c2)c2ccccc21	–	0.991% [at 10 µM]
C=CCn1c(-c2ccc3[nH]c(C)c(C)c3c2)n[nH]c1=S	5.62 µM (active)	–
COc1cccc(-c2nc3n(n2)C(c2ccccc2Cl)C(C(N)=O)=C(C)N3)c1 (configuration not stated)	–	10.2%
COc1ccccc1N(C)C(=O)c1cc(S(=O)(=O)N2CCc3ccccc32)cn1C	–	2.49%
COc1c(C)cccc1C(=O)Nc1cc(Cl)ccc1N1CCOCC1	–	1.38%
CCc1ccccc1NC(=O)NCCN1CCCCC1	–	8.95%
CC1CN/C(=C\C(=O)c2ccc(Br)cc2)C(=O)N1 (configuration not stated)	12.6 µM (active)	–
O=C(N/N=C/c1cc(Cl)cc([N+](=O)[O-])c1O)C(O)(c1ccccc1)c1ccccc1	1 µM (active)	–
CCOc1ccc(-n2c(O)c(/C=N/Nc3nnc(C)c(=O)[nH]3)c3ccccc3c2=O)cc1	–	-23.3%
Cc1ccc(Cn2cc(C(=O)NN)c(=O)c3ccc(F)cc32)cc1	–	-6.79%
Cc1ccc(NC(=O)C2CCCN2C(=O)OCc2ccccc2)cc1C (configuration not stated)	–	3.47%
CSCC[C@H](NC(=O)N1CCn2c1nc1ccccc12)C(=O)NC1CCCCC1	–	0.349%
